The target of experiment [1] is Transcription factor E2F1 (Homo sapiens) (UniProt Q01094). Description: ATG_E2F_CIS: Attagene CIS-FACTORIAL HepG2 Assay for human E2F Transcription Factor 1 (AID 2282935). Conditions: HepG2 Attagene cis-reporter, E2F reporter RNA transcripts; actives raise or lower the signal. The procedure, abridged: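 Multiplexed cis-reporter assay: HepG2, transient transfection, 24 h dosing, mRNA quantitation by labeled RT-PCR and CE.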

Experiment [2] is described as follows: ATG_E_Box_CIS: Attagene CIS-FACTORIAL HepG2 Assay for human Enhancer Box (E-box) (AID 2282936). As to conditions: HepG2 E-box cis-reporter transcription, actives raise or lower the signal. In short, it runs like this:
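Multiplexed CIS reporter system in transiently transfected HepG2 cells measures native transcription factor activity. Reporter RNA after 24 h exposure is profiled by RT-PCR-capillary electrophoresis.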

Experiment [3] is described as follows: ATG_EGR_CIS: Attagene CIS-FACTORIAL HepG2 Assay for human Early Growth Response 1 (EGR1) (AID 2282938). As to conditions: HepG2 Attagene CIS-FACTORIAL EGR reporter mRNA; actives raise or lower the signal. In short, it runs like this: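 Endpoint derived by bidirectional fitting versus DMSO vehicle. Method: cis-promoter reporter units transfected into HepG2, 24 h dosing, RNA isolation, RT-PCR with 6-FAM primer extension and HpaI digestion, then capillary electrophoresis fluorescence detection.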

Experiment [4] can be described thus: ATG_M_19_CIS: Attagene CIS-FACTORIAL HepG2 Assay for M19 Transcription Factor (Internal Marker) (AID 2282939). Conditions: HepG2 Attagene CIS-FACTORIAL M19 internal marker reporter; actives raise or lower the signal. The procedure, abridged: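 Readout: fluorescent reporter-transcript fragments by capillary electrophoresis after RT-PCR. Human HepG2 liver cells carried transfected MRTU constructs reporting endogenous transcription-factor activity; exposure 24 h. Gain or loss of signal fitted relative to DMSO.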

Experiment [5] can be described thus: ATG_ERE_CIS: Attagene CIS-FACTORIAL HepG2 Assay for Estrogen Response Element (ERE) (AID 2282940). As to conditions: HepG2 ERE cis-reporter, Attagene RNA transcript; actives raise or lower the signal. The procedure, abridged:
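Readout: reporter mRNA induction by RT-PCR, FAM-labelled primer extension, HpaI digestion and capillary electrophoresis, 24 h after dosing transfected HepG2 cells. Endogenous transcription factors act on cis-element-regulated reporters. Gain or loss fitted against DMSO.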

Experiment [6] can be described thus: ATG_Ets_CIS: Attagene CIS-FACTORIAL HepG2 Assay for human Erythroblast Transformation Specific (ETS) (AID 2282941). As to conditions: HepG2 ETS cis-reporter transcription, actives raise or lower the signal. The procedure, abridged:
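HepG2 cells transfected with multiple cis-regulated reporter units measuring endogenous ETS-driven transcription, 24 h after dosing. Reporter mRNA quantified by RT-PCR with capillary electrophoresis; bidirectional fit relative to DMSO.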

The target in experiment [7] is Hepatocyte nuclear factor 3-beta (Homo sapiens) (UniProt Q9Y261). Description: ATG_FoxA2_CIS: Attagene CIS-FACTORIAL HepG2 Assay for human Forkhead box A2 (FOXA2) (AID 2282942). As to conditions: HepG2 cis-reporter transcription factor activity, 24 h; actives raise or lower the signal. In short, it runs like this:
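Measured: reporter mRNA induction or loss in HepG2 transiently carrying multiple cis-regulated reporter units, 24 h after dosing. Quantified by RT-PCR plus capillary electrophoresis, normalised to DMSO.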

Experiment [8] is described as follows: ATG_FoxO_CIS: Attagene CIS-FACTORIAL HepG2 Assay for human Forkhead box O (FoxO) (AID 2282943). Conditions: HepG2 Attagene cis-reporter, FoxO element, mRNA; actives raise or lower the signal. In short, it runs like this:
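24 h chemical exposure, HepG2 with transient cis-MRTU transfection. RNA extraction, oligo(dT) RT, reporter-specific PCR, primer-extension labelling, HpaI digestion, CE fragment analysis; bidirectional fit, DMSO baseline.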

Experiment [9] is described as follows: ATG_GATA_CIS: Attagene CIS-FACTORIAL HepG2 Assay for human GATA Binding Protein (AID 2282944). As to conditions: HepG2 GATA cis-element reporter, Attagene multiplex mRNA; actives raise or lower the signal. The procedure, abridged:
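Read-out: fluorescent reporter mRNA fragments resolved by capillary electrophoresis after RT-PCR. Human liver HepG2 cells carried transiently transfected cis-regulated reporter constructs; chemicals incubated 24 h; gain or loss of signal fitted relative to DMSO.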

Calls of active or inactive are those of the source. The calls were made as follows: active = hit-call score of the fitted dose curve at least 0.9, where 1 is the maximum; inactive = score below 0.9.

Transcription factor E2F1 (Homo sapiens), sequence (Q01094 whole entry, looked up): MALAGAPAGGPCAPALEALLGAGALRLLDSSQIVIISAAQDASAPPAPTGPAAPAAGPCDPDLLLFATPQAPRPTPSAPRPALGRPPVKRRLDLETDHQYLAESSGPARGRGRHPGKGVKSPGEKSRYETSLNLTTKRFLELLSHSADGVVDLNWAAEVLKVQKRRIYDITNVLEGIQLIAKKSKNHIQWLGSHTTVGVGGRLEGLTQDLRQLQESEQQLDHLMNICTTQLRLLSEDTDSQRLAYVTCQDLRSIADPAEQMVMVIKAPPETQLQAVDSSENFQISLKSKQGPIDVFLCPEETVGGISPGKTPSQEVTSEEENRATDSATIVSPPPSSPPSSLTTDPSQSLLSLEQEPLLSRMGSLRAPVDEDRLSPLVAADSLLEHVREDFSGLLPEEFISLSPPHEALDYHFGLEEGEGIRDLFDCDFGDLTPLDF
Hepatocyte nuclear factor 3-beta (Homo sapiens), sequence (Q9Y261 whole entry, looked up): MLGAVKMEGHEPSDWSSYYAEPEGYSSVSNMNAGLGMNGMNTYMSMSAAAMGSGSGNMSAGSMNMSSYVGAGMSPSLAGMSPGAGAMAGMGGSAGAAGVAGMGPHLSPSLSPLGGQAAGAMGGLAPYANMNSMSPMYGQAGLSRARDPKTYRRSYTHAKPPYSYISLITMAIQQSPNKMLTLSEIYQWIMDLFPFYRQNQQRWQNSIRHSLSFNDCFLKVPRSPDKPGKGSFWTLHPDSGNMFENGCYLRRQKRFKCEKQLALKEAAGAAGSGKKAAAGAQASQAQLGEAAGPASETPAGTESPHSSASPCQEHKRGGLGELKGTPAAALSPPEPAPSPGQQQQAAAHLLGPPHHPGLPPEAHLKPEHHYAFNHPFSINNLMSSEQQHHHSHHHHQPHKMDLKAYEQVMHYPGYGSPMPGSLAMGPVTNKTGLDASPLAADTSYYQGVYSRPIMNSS

By AC50 is commonly meant the concentration at which the activity in the assay is half-maximal. For `c1ccc2c(c1)sc1ccccc12`, the result in [1], in experiment [2], in [3], in experiment [4], in experiment [6] and in experiment [7] was inactive. Further, the result in experiment [8] and in experiment [9] was inactive. Further, the half-maximal activity concentration (AC50) in experiment [5] is 125 µM (active).

Regarding `Cc1c([N+](=O)[O-])cc2c(c1[N+](=O)[O-])C(C)(C)CC2(C)C`, the call in [1], in experiment [2], in experiment [3], in experiment [4], in [5] and in experiment [6] was inactive. Besides, the outcome in [7], in experiment [8] and in experiment [9] was inactive.

`Cc1ccc(N)cc1N`: the call in experiment [1], in experiment [2], in [3], in [4], in experiment [5] and in experiment [6] was inactive. Further, the outcome in [7], in experiment [8] and in experiment [9] was inactive.

For the compound `COC(N)=O`, the call in experiment [1], in [2], in experiment [3], in experiment [4], in experiment [5] and in experiment [6] was inactive. For the same compound, the result in experiment [7], in [8] and in experiment [9] was inactive.

`CCC1(c2ccccc2)C(=O)N=C(O)NC1=O` (stereo not given): the call in [1], in [2], in experiment [3], in experiment [4], in experiment [5] and in experiment [6] was inactive. For the same compound, the compound was called inactive in [7], in experiment [8] and in experiment [9].

On to `N#Cc1cc([N+](=O)[O-])ccc1N`, for which the compound was classed as inactive in experiment [1], in [2], in experiment [3], in experiment [4], in experiment [5] and in experiment [6]. Also, the call in experiment [7], in [8] and in [9] was inactive.

Regarding `NNC(N)=S`, the outcome in [1], in experiment [2], in experiment [3], in [4], in experiment [5] and in experiment [6] was inactive. In addition, the call in [7], in experiment [8] and in experiment [9] was inactive.

Regarding `Oc1ccccc1Br`, the outcome in experiment [1], in experiment [2], in [3], in [4], in experiment [5] and in experiment [6] was inactive. Moreover, the call in experiment [7], in [8] and in experiment [9] was inactive.

Regarding `CSC(C)(C)C=NO`, the outcome in [1], in experiment [2], in [3], in experiment [4], in experiment [5] and in [6] was inactive. For the same compound, the outcome in experiment [7], in experiment [8] and in experiment [9] was inactive.

Take `O=C(O)C(F)(F)OC(F)(F)C(F)(F)OC(F)(F)C(=O)O`: the result in [1], in experiment [2], in experiment [3], in [4], in experiment [5] and in experiment [6] was inactive. The call in experiment [7], in experiment [8] and in experiment [9] was inactive.

For the compound `CC(O)C(F)(F)C(F)(F)F` (stereo not given), the compound was classed as inactive in experiment [1], in experiment [2], in experiment [3], in [4], in experiment [5] and in experiment [6]. The outcome in [7], in experiment [8] and in [9] was inactive.

On to `OCC(F)(F)OC(F)(F)C(F)(F)OC(F)(F)CO`, for which the compound was classed as inactive in experiment [1], in experiment [2], in experiment [3], in experiment [4], in [6] and in experiment [7]. In addition, the outcome in experiment [8] and in [9] was inactive. For the same compound, in experiment [5], the AC50 is 20 µM (active).

On to `CCOP(=S)(OCC)SCS(=O)(=O)CC`, for which the outcome in experiment [1], in [2], in [3], in [4], in [5] and in [6] was inactive. The compound was classed as inactive in experiment [7], in experiment [8] and in experiment [9].

For the compound `N#Cc1ccc(O)cc1`, the call in experiment [1], in experiment [2], in [3], in experiment [4], in [5] and in [6] was inactive. Besides, the result in [7], in [8] and in experiment [9] was inactive.

`CNC(=O)Oc1ccc(N(C)C)c(C)c1`: the compound was classed as inactive in experiment [1], in experiment [2], in experiment [3], in experiment [4], in experiment [5] and in [6]. The outcome in [7], in experiment [8] and in experiment [9] was inactive.

For the compound `CC(C)(C)OOC(C)(C)C`, the compound was called inactive in [1], in experiment [2], in [3], in [4], in [5] and in [6]. For the same compound, the outcome in experiment [7], in [8] and in experiment [9] was inactive.

Regarding `O=S1(=O)OCC2C(CO1)C1(Cl)C(Cl)=C(Cl)C2(Cl)C1(Cl)Cl` (stereo not given), the compound was called inactive in [1], in experiment [4], in [6], in experiment [7], in experiment [8] and in [9]. For the same compound, the AC50 in experiment [2] was 26.5 µM (active); in experiment [3] it was 179 µM (active); in experiment [5], 1.84 µM (active).

For the compound `CCOC(=O)c1ccccc1C(=O)OCC`, the compound was classed as inactive in experiment [1], in experiment [2], in experiment [3], in experiment [4], in experiment [5] and in experiment [6]. Moreover, the outcome in experiment [7], in [8] and in [9] was inactive.

For `O=P(OCC(Br)CBr)(OCC(Br)CBr)OCC(Br)CBr` (stereo not given), the compound was called inactive in experiment [1], in [2], in [4], in [5], in [6] and in experiment [7]. For the same compound, the outcome in experiment [8] and in experiment [9] was inactive. Besides, the AC50 in experiment [3] is 7.19 µM (active).

As to `CC(C)CBr`, the result in [1], in experiment [2], in experiment [3], in experiment [4], in [5] and in experiment [6] was inactive. Also, the compound was called inactive in experiment [7], in experiment [8] and in [9].

Turning to `CCCCN(CCCC)SN(C)C(=O)Oc1cccc2c1OC(C)(C)C2`, the compound was called inactive in experiment [1], in [2], in experiment [3], in [4], in experiment [6] and in experiment [7]. The compound was called inactive in experiment [8] and in experiment [9]. The AC50 in [5] is 14.7 µM (active).

Regarding `O=P(Oc1ccccc1)(Oc1ccccc1)Oc1ccccc1`, the outcome in experiment [1], in experiment [2], in experiment [4], in experiment [6], in [7] and in experiment [8] was inactive. Also, in experiment [9], the result was inactive. The AC50 in [3] is 33.4 µM (active); in experiment [5], 9.81 µM (active).

On to `O=[N+]([O-])c1ccccc1`, for which the outcome in experiment [1], in experiment [2], in experiment [3], in [4], in experiment [6] and in experiment [7] was inactive. Also, the result in experiment [8] and in experiment [9] was inactive. Besides, the concentration at half-maximal activity (AC50) in experiment [5] was 52.7 µM (active).

Turning to `N#C/C=C/c1ccccc1`, the compound was called inactive in experiment [1], in [2], in experiment [3], in [4], in [5] and in [6]. In addition, the result in [7], in experiment [8] and in experiment [9] was inactive.

For the compound `CCN(CC)C1CCCCC1`, the compound was classed as inactive in [1], in experiment [2], in experiment [3], in experiment [4], in [5] and in experiment [6]. For the same compound, the result in experiment [7], in [8] and in experiment [9] was inactive.

The values above are taken from PubChem BioAssay (EPA / NIEHS).
